# Laboratory results as given in ChEMBL document CHEMBL4513216, “Probing the Open Global Health Chemical Diversity Library for Multistage-Active Starting Points for Next-Generation Antimalarials” (ACS Infect Dis, 2020).
# Hit rate of the full screen: of about 65,000 compounds, about 2,100 (3.2%) showed an effect of 50% or more. The median lay at about -52%. The sample holds strong results, similar compounds and a random draw of the others, so the mix is not that of the screen.
# System: Plasmodium falciparum
# Assay: Screen against P. falciparum Asexual Blood Stage (ABS), at 5uM
# Type: functional, Dd2
# Conditions: tested at 5 uM
row,Structure (SMILES),INHIBITION
1,Cc1cc(CC(C)NC2CCSCC2)[nH]n1 (stereo not given),-36.2%
2,O=C(c1ccsc1)N1CCN2C[C@H](OCc3ccccn3)C[C@H]2C1,-131%
3,C[C@@H]1C[C@@H]2CCN(Cc3ccncc3)C[C@H]2O1,-17.4%
4,C[C@@H]1C[C@@H]2CCN(Cc3ccccn3)C[C@H]2O1,-25.2%
5,Cc1ccc(N2C[C@H]3CCN(Cc4ccncc4)C[C@H]3C2)nn1,-4.71%
6,COc1c(C)cnc(CN2CCC(N(C)C(C)C(N)=O)CC2)c1C (stereo not given),78.2%
7,Cn1cc(C2=CCN(CCCC(=O)Nc3ccc(C#N)cc3)CC2)cn1,-69.1%
8,Cc1csc(C2CCCCN2C(=O)c2cc(C(C)C)[nH]n2)n1 (stereo not given),76.4%
9,CC[C@@H]1N(C)CCC[C@]12CCC(=O)N2Cc1ccncc1,3.77%
10,CCOCC(O)CN1CCN(C(=O)Cc2ccccc2C)CC1 (stereo not given),-143%
11,CCN1CC2(CC1=O)CN(Cc1ccccn1)CCN(C(C)=O)C2 (stereo not given),-40.2%
12,CN1CC=C(c2noc(CCC(=O)N3CCc4ccccc43)n2)CC1,-88.8%
13,Cc1nc(CN2CCO[C@H]3CN(C(=O)c4ccncc4)C[C@H]32)cs1,-109%
14,CC(C)N1C(=O)C2(CCN(C)CC2)c2cc(F)ccc21,-10.7%
15,CC(C)N(C)Cc1cncc2c1CCN(Cc1cccs1)C2,1.43%
16,CCn1cc(CN2CCCC(COc3ccc(F)cc3)C2)cn1 (stereo not given),75.5%
17,O=C(Nc1ccccc1)[C@H]1CN2CCC1C[C@@H]2Cn1cc(CO)nn1 (stereo not given in full),-50.4%
18,Clc1cccc(N[C@H]2CCCN[C@H]2Cc2ccccc2)c1,92.8%
19,Cc1nc(CO[C@H]2CN(Cc3ccccn3)[C@@H]3CCCO[C@H]23)cs1,-44.2%
20,c1ccc(NC[C@@H]2CCC[C@@H]3CN(Cc4cc[nH]n4)C[C@@H]32)nc1,-29.8%
21,Cc1nc(CO[C@@H]2CN(Cc3cccnc3)[C@@H]3COC[C@@H]32)cs1,-14.2%
22,Cc1cccnc1CN1CCC2(CC(Nc3ccncn3)C2)C1 (stereo not given),-21.6%
23,CCC1CCCCN1Cc1ncc(C(C)(C)C)o1 (stereo not given),71.2%
24,Cc1noc(C)c1CN1CCO[C@H]2[C@H](Oc3ccccn3)CC[C@@H]21,-42.5%
25,Cc1cccc(CN2CCCCC23CCNC3)n1 (stereo not given),25.4%
26,COCCN1CCCC12CCN(Cc1cccnc1OC)CC2,-66.3%
27,CN(C)CCOCc1cncc2c1CCN(C1CCOC1)C2 (stereo not given),-63.4%
28,CCN1CCN(CC(O)c2cc(Cl)ccc2Cl)CC1 (stereo not given),77%
29,Cc1cccnc1CC(C)N(C)Cc1cccs1 (stereo not given),81.7%
30,Cc1cc(-c2nn(C)c(Cl)c2CN2CCCCC(N)C2)no1 (stereo not given),70.3%
